Shown are actives, neighbours in structure and some others; about 12% of the full set was active somewhere.
BAZ2B inh: BAZ2B (human) inhibition; Q9UIF8; AlphaScreen BAZ2B-H3K14Ac peptide displacement; Potency, µM (top dose mostly 114 µM), for the others: at the top dose activity change, negative = inhibition, most hits filed as inhibitors; 4.4% of 360,000 active; AID 504333; note: potency is the fitted concentration of half-maximal effect; % is set by controls: 0 for no effect and ±100 for the full control effect; nearly all actives have a fitted effect of over 60% in size
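AlphaScreen luminescence quantifies BAZ2B engagement of H3K14Ac peptide; the protein and biotinylated peptide are both at 50 nM final, buffer PBS pH 7.4 with 0.01% Tween-20, all steps at room temperature.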
G9a inh: G9a (human) methyltransferase inhibition. G9a H3K9 monomethylation, AlphaScreen, 2 h. AID 504332. Q96KQ7. 8.8% of 350,000 active. Potency, µM (top dose mostly 102 µM), for the others: at the top dose activity, negative = inhibition, most hits filed as inhibitors; note: potency is the fitted concentration of half-maximal effect; % is set by controls: 0 for no effect and ±100 for the full control effect; nearly all actives have a fitted effect of over 75% in size
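Readings reflect AlphaScreen signal from monomethyl-H3K9 antibody detection. HMT at 20 nM; substrate b-H3K9 500 nM; cofactor SAM 20 uM; 2 h RT reaction; compounds tested as titrations in qHTS with 15 min preincubation.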
PI5P4Ka inh: blocks human PI5P4K alpha kinase activity | max response, % | 1.2% of 330,000 active | P48426 | AID 652105 | PI5P4Kalpha enzyme, ADP-Glo luminescence, 60 min; hits give low values; active = max response of -50% or lower; inconclusive = between -30% and -50%; inactive = -30% or higher; note: value at the top dose of about 77 µM; % is set by controls: 0 for no effect and ±100 for the full control effect
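Compounds were pin-transferred onto PI5P4Kalpha and substrate in HEPES pH 7.4 buffer with EGTA, CHAPS and 5% DMSO. ATP (5 microM final) started the reaction, which ran 60 minutes at room temperature before ADP-Glo detection.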
JMJD2A Tudor: JMJD2A Tudor domain (human) inhibition; AlphaScreen JMJD2A-Tudor / H3K4me3 peptide binding; 4.4% of 390,000 active; Potency, µM (highest dose often 114 µM), for the others: top-dose activity change, negative = inhibition, usual class: inhibitors; note: potency is the fitted concentration of half-maximal effect; % is set by controls: 0 for no effect and ±100 for the full control effect; nearly all actives have a fitted effect of over 50% in size
Target sequence (O75164 whole entry, looked up, the tested form may be a part): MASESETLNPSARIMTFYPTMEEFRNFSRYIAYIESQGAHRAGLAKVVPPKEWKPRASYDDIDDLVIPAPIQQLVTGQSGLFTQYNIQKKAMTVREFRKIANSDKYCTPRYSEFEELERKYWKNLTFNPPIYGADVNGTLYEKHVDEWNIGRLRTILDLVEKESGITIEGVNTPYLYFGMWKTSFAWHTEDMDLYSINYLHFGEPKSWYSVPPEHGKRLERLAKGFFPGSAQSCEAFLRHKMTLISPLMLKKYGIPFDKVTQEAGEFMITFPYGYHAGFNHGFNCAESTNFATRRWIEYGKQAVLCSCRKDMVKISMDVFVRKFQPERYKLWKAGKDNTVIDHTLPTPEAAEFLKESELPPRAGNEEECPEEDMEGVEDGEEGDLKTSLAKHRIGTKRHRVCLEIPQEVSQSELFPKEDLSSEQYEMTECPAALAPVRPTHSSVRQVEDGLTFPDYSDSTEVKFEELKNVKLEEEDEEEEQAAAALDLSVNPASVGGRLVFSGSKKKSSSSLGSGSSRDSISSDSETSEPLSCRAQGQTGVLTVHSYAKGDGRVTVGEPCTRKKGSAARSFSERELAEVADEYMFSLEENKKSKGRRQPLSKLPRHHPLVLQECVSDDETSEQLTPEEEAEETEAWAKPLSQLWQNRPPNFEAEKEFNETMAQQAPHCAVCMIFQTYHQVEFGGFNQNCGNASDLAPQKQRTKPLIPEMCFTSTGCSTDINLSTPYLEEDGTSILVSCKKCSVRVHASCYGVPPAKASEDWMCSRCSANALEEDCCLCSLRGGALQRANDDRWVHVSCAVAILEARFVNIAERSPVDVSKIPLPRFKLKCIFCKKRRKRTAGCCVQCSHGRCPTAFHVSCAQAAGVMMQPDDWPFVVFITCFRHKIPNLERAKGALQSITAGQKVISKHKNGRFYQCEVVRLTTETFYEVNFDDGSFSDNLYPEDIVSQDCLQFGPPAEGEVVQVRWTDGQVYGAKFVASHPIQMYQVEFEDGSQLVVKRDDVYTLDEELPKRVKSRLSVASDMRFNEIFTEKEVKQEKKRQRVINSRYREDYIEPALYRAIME
PLK1 PBD inh: blocks phosphopeptide binding to human PLK1 polo-box domain. P53350. Plk1 PBD binding of FITC phosphopeptide, fluorescence polarization. Potency, µM, for inactives: max response, negative = inhibition, most hits filed as inhibitors. 2.8% of 360,000 active. AID 720504; note: potency is the fitted concentration of half-maximal effect; series mostly up to about 57 µM; % is set by controls: 0 for no effect and ±100 for the full control effect; nearly all actives have a fitted effect of over 65% in size
HP1b chromo inh: HP1-beta chromodomain-methylated histone interaction inhibition. 0.56% of 390,000 active. Potency, µM (series often up to 114 µM), for the others: top-dose activity change, negative = inhibition, usual class: inhibitors. AlphaScreen HP1-beta / biotin-H3K9me3 peptide binding. P83916; note: potency is the fitted concentration of half-maximal effect; nearly all actives have a fitted effect of over 70% in size
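Compound inhibition of the preformed complex between 50 nM HP1-beta and 50 nM biotinylated H3K9me3 peptide was read by AlphaScreen. Buffer was PBS pH 7.4 with 0.01% Tween-20. Incubations ran 30 min at room temperature, with 10 ug/mL donor/acceptor beads.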
ADP-Glo counter: counter-screen for PI5P4K inhibitors: ADP-Glo detection interference, no enzyme | ADP-Glo detection counter-screen, luciferase luminescence, no enzyme | Potency, µM (highest dose often 76.9 µM), inactives show at the highest dose activity change, negative = inhibition, usual class: inhibitors | 1,100 tested, under 10 active | shares compounds with PI5P4Ka inh
* marks the source's active call; other numbers are inactive results; [ ] = dose if it differs, or a comment. Unless noted, calls come from the whole dose curve; as a rule, active = well fitted curve in the direction sought with a large enough effect; inconclusive = small, poorly fitted or top-dose-only effect, or another doubt; inactive = no such curve, though single readings can be large; an effect the other way counts as inactive or inconclusive.

What do the screens show for `COc1ccc(CNC(=O)c2ccc3c(c2)N(Cc2ccccc2C)C(=O)c2ccccc2S3=O)cc1` (configuration not stated)?
BAZ2B inh: 3.3%; G9a inh: 0.4%[59 µM]; JMJD2A Tudor: -26.6%; HP1b chromo inh: 26.2%

How did COc1cccc(CNC(=O)COC(=O)c2c(C)nn(-c3ccccc3)c2Cl)c1 do in these assays?
BAZ2B inh: inconclusive; G9a inh: inconclusive; PI5P4Ka inh: -59.1*; JMJD2A Tudor: -29.9%; PLK1 PBD inh: -1.7%; HP1b chromo inh: 8.9%; ADP-Glo counter: 5.5%

How did Cc1ccc(-n2[nH]c(=O)c3cccnc32)cc1 do in these assays?
BAZ2B inh: -5.7%; G9a inh: inconclusive; JMJD2A Tudor: -11.1%; PLK1 PBD inh: -7.2%; HP1b chromo inh: 14.7%

What do the screens show for `O=C(CCc1ccccc1)c1ccc2c(c1)OCCCO2`?
BAZ2B inh: 139.2%; G9a inh: 208.1%; PI5P4Ka inh: 3.7; JMJD2A Tudor: 151.4%; PLK1 PBD inh: -0.2%; HP1b chromo inh: 190.5%

How did CCN(CC)S(=O)(=O)c1ccc2c(c1)N(CC(=O)Nc1ccc(F)cc1F)C(=O)C1CCCN21 (configuration not stated) do in these assays?
BAZ2B inh: -28.1%; G9a inh: -4.0%[59 µM]; JMJD2A Tudor: 1.3%; HP1b chromo inh: 25.3%

What do the screens show for `CCc1ccccc1NC(=O)CSc1nc2[nH]c(=O)cc(O)c2s1`?
BAZ2B inh: -37.2%; G9a inh: -44.6%; PI5P4Ka inh: inconclusive; JMJD2A Tudor: -6.2%; PLK1 PBD inh: -11.4%; HP1b chromo inh: 13.6%

How did O=C(CSc1nc2c(cnn2-c2cccc(Cl)c2)c(=O)[nH]1)NCC1CCCO1 (configuration not stated) do in these assays?
BAZ2B inh: -6.4%; G9a inh: 1.7%[12.7 µM]; JMJD2A Tudor: -18.2%; PLK1 PBD inh: -9.5%; HP1b chromo inh: 21.1%; ADP-Glo counter: -6.0%

How did CC(=O)NC(c1cccs1)c1cc([N+](=O)[O-])c2cccnc2c1O (configuration not stated) do in these assays?
BAZ2B inh: 3.98µM*; G9a inh: 7.94µM*; PI5P4Ka inh: -72.6*; JMJD2A Tudor: 35.5µM*; PLK1 PBD inh: -12.9%; HP1b chromo inh: 10.1%; ADP-Glo counter: 3.7%

What do the screens show for `COc1ccc(NC(=O)CC2C(=O)N(c3cccc(OC)c3)C(=O)N2Cc2cccnc2)cc1` (configuration not stated)?
BAZ2B inh: -12.4%; G9a inh: -9.0%[59 µM]; JMJD2A Tudor: -13.1%; HP1b chromo inh: 10.8%

Results for O=C1NN=C2CCCCCC12 (configuration not stated) ?
PI5P4Ka inh: -5.9; PLK1 PBD inh: -5.3%; ADP-Glo counter: -0.6%

Results for O=c1c(-c2cc(-c3ccc(F)cc3)nc3c2COc2ccc(Cl)cc2-3)coc2ccc(F)cc12 ?
BAZ2B inh: -26.2%; G9a inh: 10.7%[59 µM]; JMJD2A Tudor: -14.6%; HP1b chromo inh: 9.1%

What do the screens show for `O=c1oc2ccccc2cc1-c1csc(Nc2nc3c(F)cccc3s2)n1`?
BAZ2B inh: 14.8%; G9a inh: -12.1%[59 µM]; PI5P4Ka inh: -55.3*; JMJD2A Tudor: -13.9%; PLK1 PBD inh: -7.9%; HP1b chromo inh: 35.2%; ADP-Glo counter: -4.6%

Results for CC(OC(=O)CCc1nc2ccccc2c(=O)[nH]1)C(=O)NC1CCCC1 (configuration not stated) ?
BAZ2B inh: 11.4%; G9a inh: -13.9%; PI5P4Ka inh: -13.8; JMJD2A Tudor: -17.5%; PLK1 PBD inh: 14.8%; HP1b chromo inh: 22.2%

How did Cc1cccc(NC(=O)CNC(=O)c2cccc(-n3cccc3)c2)c1C do in these assays?
BAZ2B inh: 14.1µM*; G9a inh: 35.5µM*; PI5P4Ka inh: -80.4*; JMJD2A Tudor: 14.1µM*; PLK1 PBD inh: inconclusive; HP1b chromo inh: inconclusive; ADP-Glo counter: -9.7%

Results for CCN(CC(=O)NC(C)(C)C)Cc1cc(=O)n2c(-c3ccccc3)csc2n1 ?
BAZ2B inh: inconclusive; G9a inh: -22.3%; PI5P4Ka inh: -73.8*; JMJD2A Tudor: -27.2%; PLK1 PBD inh: -19.5%; HP1b chromo inh: -9.1%; ADP-Glo counter: 3.1%

How did O=C(c1ccccc1)N1N=C(c2cccs2)CC1c1ccccc1O (configuration not stated) do in these assays?
BAZ2B inh: inconclusive; G9a inh: -4.0%; PI5P4Ka inh: 1.4; JMJD2A Tudor: -34.4%; PLK1 PBD inh: -14.9%; HP1b chromo inh: 4.6%

What do the screens show for `CC1=C(C(=O)OCc2ccc(C)cc2)C(c2ccccc2F)CC(=O)N1` (configuration not stated)?
BAZ2B inh: 1.9%; G9a inh: -31.5%[59 µM]; JMJD2A Tudor: -16.8%; HP1b chromo inh: 12.4%

Results for CCCCc1nnc(NC(=O)CC(=O)Nc2ccccc2C(=O)O)s1 ?
BAZ2B inh: 6.8%; G9a inh: -42.0%; PI5P4Ka inh: -61.3*; JMJD2A Tudor: -19.9%; PLK1 PBD inh: -4.4%; HP1b chromo inh: 7.7%; ADP-Glo counter: -8.7%

What do the screens show for `Cc1ccc(NC(=O)CN(C)C(=O)c2cccc(-n3cccc3)c2)cc1`?
BAZ2B inh: 11.2µM*; G9a inh: 25.1µM*; PI5P4Ka inh: -101.1*; JMJD2A Tudor: inconclusive; PLK1 PBD inh: inconclusive; HP1b chromo inh: 20µM*; ADP-Glo counter: -1.3%

How did Cc1cc(C)n2ncc(C(=O)NCC(C)C)c2n1 do in these assays?
JMJD2A Tudor: 0.7%

What do the screens show for `Cc1ccc(NC(=O)c2cc(NC(=O)c3ccccc3C(=O)O)ccc2N2CCCCC2)cc1`?
BAZ2B inh: inconclusive; G9a inh: 14.1µM*; PI5P4Ka inh: -51.7*; JMJD2A Tudor: -21.7%; PLK1 PBD inh: inconclusive; HP1b chromo inh: 14.1%; ADP-Glo counter: -3.4%

What do the screens show for `O=C(NN=C1CCCC1)C1COc2ccccc2O1` (configuration not stated)?
BAZ2B inh: -14.5%; G9a inh: inconclusive; PI5P4Ka inh: -1.1; JMJD2A Tudor: 0.7%; PLK1 PBD inh: -1.2%; HP1b chromo inh: 28.1%

What do the screens show for `Cc1cccc(C(=O)N(Cc2ccco2)Cc2ccccc2F)c1`?
BAZ2B inh: 9.1%; G9a inh: -4.6%[59 µM]; JMJD2A Tudor: -10.7%; HP1b chromo inh: 25.5%

How did COc1ccc(CC(=O)NCC(=O)NC(Cc2ccccc2)C(=O)O)cc1 (configuration not stated) do in these assays?
BAZ2B inh: -14.2%; G9a inh: 5.1%; PI5P4Ka inh: -65.4*; JMJD2A Tudor: -21.4%; PLK1 PBD inh: -4.7%; HP1b chromo inh: 26.8%; ADP-Glo counter: -1.4%

Results for NCCCN(Cc1ccc(Cl)cc1)c1ccc(Br)cn1 ?
JMJD2A Tudor: -15.0%; HP1b chromo inh: 19.9%

Screening results from PubChem.
